This is one part of the list. Where a call stands in place of a potency, no number is given. Records with an inconclusive call do not appear. Activity calls are given as the source filed them. The call rests on the fitted dose curve; in most records, active means well fitted inhibition curve with a large enough effect in the main read-out, with a control signal flat; inconclusive means small, poorly fitted or top-dose-only effect, or a change in a side signal; inactive means no such curve, though single readings can be large or run the other way.
Target: Caspase-7 (Homo sapiens) (UniProt P55210)
Experiment: Concentration-Response Counterscreen for Redox Active Inhibitors of Caspase-7: Cysteine
Details: caspase-7 enzyme with cysteine, fluorogenic substrate; series mostly up to 57.5 µM
Text: NIH Molecular Libraries Screening Centers Network [MLSCN]
NIH Chemical Genomics Center [NCGC]
PI Name: Dr. James Wells,
Dr. Enrique Perez-Paya, Dr.Janice Williams, Dr. Dennis Wolan, a person
The caspases (Cysteine Aspartyl Protease) comprise a related family of 14 dimeric proteases that are critical mediators of apoptosis (programmed cell death) and inflammation. The caspases represent an important class of drug targets for stroke, ischemia, cancer and inflammatory diseases. […] One goal of this project was to identify compounds that act as allosteric inhibitors via stabilizing the procaspase form of the enzyme. […]
The biochemical assay was configured using purified caspase 7 at a high enzyme concentration to promote formation of the homodimers and thus facilitate the identification of allosteric inhibitors. […] After initiation of the assay with substrate the plates were rapidly read using an automated robotic system (Kalypsys, Inc.) to maintain consistent timing. […] Product formation was also measured after 1 hour. […]
Caspase 7 was prepared in buffer (50 mM HEPES pH 7.5, 50 mM KCl, 200 mM NaCl, 10 mM Cys (Aldrich cat# 861677), 0.1% CHAPS) at a concentration of 66.6 nM and 3 uL was dispensed to all wells using black solid Kalypsys 1536-well plates. […] The plates were then exposed using 405 nm excitation/520 nm emission filters for 4 sec and read at 20 sec intervals for 3 min. […]

Sequence of Caspase-7 (Homo sapiens) (P55210 24-198 limits assumed): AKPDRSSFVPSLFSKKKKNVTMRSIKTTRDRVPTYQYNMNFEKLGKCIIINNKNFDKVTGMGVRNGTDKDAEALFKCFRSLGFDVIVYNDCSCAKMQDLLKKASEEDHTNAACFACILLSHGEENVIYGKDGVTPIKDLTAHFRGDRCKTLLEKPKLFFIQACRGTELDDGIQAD
Sequence of Caspase-7 (Homo sapiens) (P55210 207-303 limits assumed): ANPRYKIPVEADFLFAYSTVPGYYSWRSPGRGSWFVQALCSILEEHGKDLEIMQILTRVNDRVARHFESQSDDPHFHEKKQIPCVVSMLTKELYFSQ

SMILES | Potency
N#CC1=C(N)Oc2cc(O)ccc2C1C1CCCCC1 (configuration not stated) | 25.1 µM (active)
CCN1C(=O)/C(=C2/Sc3ccccc3N2CCCS(=O)(=O)O)SC1=S | inactive

Source: PubChem BioAssay AID908 (National Center for Advancing Translational Sciences (NCATS), 2007)
